# According to the supplement of paper PMC8728848:
# This excerpt belongs to a sample that is enriched for the strongest signals.
# Legend:
# Experiment in all cases: glycan array binding signal (z-score within array); higher = stronger binding
# Conditions in all cases: glycan notation: IUPAC condensed, linker removed
# [1] = molecular target: Fuc(a1-2)Gal(b1-3)GalNAc(a1-3)[Fuc(a1-2)]Gal(b1-4)Glc
# In short: (§1)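 Glycan array binding is given as a within-array Z-score, which can be read as non-binding when negative. The arrays, 3228 of them, came from the Consortium for Functional Glycomics database and were retained only where the protein sequence was available. Z-scores were averaged across arrays of the same protein sequence at different concentrations or buffers and across linkers.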
# Fuc(a1-2)Gal(b1-3)GlcNAc = molecular target: Fuc(a1-2)Gal(b1-3)GlcNAc
# In short: as §1
# [2] = molecular target: Fuc(a1-2)Gal(b1-3)GlcNAc(b1-3)[Neu5Ac(a2-6)Gal(b1-4)GlcNAc(b1-6)]Gal(b1-4)Glc
# In short: as §1
# [3] = molecular target: Fuc(a1-2)Gal(b1-3)[Fuc(a1-4)]GlcNAc(b1-3)[Fuc(a1-3)[Gal(b1-4)]GlcNAc(b1-6)]Gal(b1-4)Glc
# In short: as §1
# [4] = molecular target: Fuc(a1-2)Gal(b1-4)GlcNAc(b1-2)Man
# In short: as §1
# [5] = molecular target: Fuc(a1-2)Gal(b1-4)GlcNAc(b1-2)[Fuc(a1-2)Gal(b1-4)GlcNAc(b1-4)]Man(a1-3)[Fuc(a1-2)Gal(b1-4)GlcNAc(b1-2)Man(a1-6)]Man(b1-4)GlcNAc(b1-4)GlcNAc
# In short: as §1
# [6] = molecular target: Fuc(a1-2)Gal(b1-4)GlcNAc(b1-3)[Fuc(a1-3)[Gal(b1-4)]GlcNAc(b1-6)]Gal(b1-4)Glc
# In short: as §1
# [7] = molecular target: Fuc(a1-2)[GalNAc(a1-3)]Gal(b1-4)GlcNAc(b1-6)GalNAc
# In short: as §1
# [8] = molecular target: Fuc(a1-3)[Gal(b1-4)]GlcNAc(b1-2)Man(a1-3)[Fuc(a1-3)[Gal(b1-4)]GlcNAc(b1-2)Man(a1-6)]Man(b1-4)GlcNAc(b1-4)[Fuc(a1-6)]GlcNAc
# In short: as §1
# [9] = molecular target: Fuc(a1-3)[Gal(b1-4)]GlcNAc(b1-6)[Gal(b1-3)GlcNAc(b1-3)]Gal(b1-4)Glc
# In short: as §1
# [10] = molecular target: Fuc(a1-3)[GalNAc(b1-4)]GlcNAc
# In short: as §1
# Fuc(a1-4)GlcNAc = molecular target: Fuc(a1-4)GlcNAc
# In short: as §1
# [11] = molecular target: Gal(a1-3)Gal(b1-4)GlcNAc(b1-6)GalNAc
# In short: as §1
# Gal(a1-3)GalNAc = molecular target: Gal(a1-3)GalNAc
# In short: as §1
# [12] = molecular target: Gal(b1-3)GalNAc(b1-4)Gal(b1-4)Glc
# In short: as §1
# [13] = molecular target: Gal(b1-3)GlcNAc(b1-3)Gal(b1-4)GlcNAc(b1-6)[Gal(b1-3)GlcNAc(b1-3)]Gal(b1-4)Glc
# In short: as §1
# [14] = molecular target: Gal(b1-3)GlcNAc(b1-3)Gal(b1-4)[Fuc(a1-3)]GlcNAc(b1-6)[Gal(b1-3)GlcNAc(b1-3)]Gal(b1-4)Glc
# In short: as §1
# [15] = molecular target: Gal(b1-3)[GlcNAc(b1-6)]GalNAc
# In short: as §1
# [16] = molecular target: Gal(b1-4)GlcNAc(b1-2)[Gal(b1-4)GlcNAc(b1-6)]Man(a1-6)[GlcNAc(b1-4)][Gal(b1-4)GlcNAc(b1-2)Man(a1-3)]Man(b1-4)GlcNAc(b1-4)GlcNAc
# In short: as §1
# [17] = molecular target: Gal(b1-4)GlcNAc(b1-3)Gal(b1-4)Glc
# In short: as §1
# [18] = molecular target: Gal(b1-4)GlcNAc(b1-3)Gal(b1-4)GlcNAc(b1-3)Gal(b1-4)GlcNAc(b1-3)Gal(b1-4)GlcNAc(b1-3)Gal(b1-4)GlcNAc(b1-2)Man(a1-3)[Gal(b1-4)GlcNAc(b1-3)Gal(b1-4)GlcNAc(b1-3)Gal(b1-4)GlcNAc(b1-3)Gal(b1-4)GlcNAc(b1-3)Gal(b1-4)GlcNAc(b1-2)Man(a1-6)]Man(b1-4)GlcNAc(b1-4)GlcNAc
# In short: as §1
# [19] = molecular target: Gal(b1-4)GlcNAc(b1-3)Gal(b1-4)[Fuc(a1-3)]GlcNAc(b1-3)Gal(b1-4)[Fuc(a1-3)]GlcNAc
# In short: as §1
# [20] = molecular target: Gal(b1-4)GlcNAc(b1-6)Gal(b1-4)GlcNAc
# In short: as §1
# Gal3S(b1-4)Glc = molecular target: Gal3S(b1-4)Glc
# In short: as §1
# [21] = molecular target: Gal3S(b1-4)[Fuc(a1-3)]GlcNAc
# In short: as §1
# Gal6S(b1-4)GlcNAc6S = molecular target: Gal6S(b1-4)GlcNAc6S
# In short: as §1
# [22] = molecular target: Glc(a1-6)Glc(a1-6)Glc(a1-6)Glc
# In short: as §1
# [23] = molecular target: GlcNAc(b1-3)Gal(b1-4)GlcNAc(b1-2)Man(a1-3)[GlcNAc(b1-3)Gal(b1-4)GlcNAc(b1-2)Man(a1-6)]Man(b1-4)GlcNAc(b1-4)GlcNAc
# In short: as §1
# [24] = molecular target: GlcNAc(b1-3)Gal(b1-4)GlcNAc(b1-3)Gal(b1-4)GlcNAc
# In short: as §1
# [25] = molecular target: GlcNAc(b1-3)Gal(b1-4)GlcNAc(b1-3)Gal(b1-4)GlcNAc(b1-2)[GlcNAc(b1-3)Gal(b1-4)GlcNAc(b1-3)Gal(b1-4)GlcNAc(b1-6)]Man(a1-6)[GlcNAc(b1-3)Gal(b1-4)GlcNAc(b1-3)Gal(b1-4)GlcNAc(b1-2)Man(a1-3)]Man(b1-4)GlcNAc(b1-4)[Fuc(a1-6)]GlcNAc
# In short: as §1
# [26] = molecular target: GlcNAc(b1-3)Gal(b1-4)GlcNAc(b1-3)Gal(b1-4)GlcNAc(b1-3)Gal(b1-4)GlcNAc(b1-2)Man(a1-3)[GlcNAc(b1-3)Gal(b1-4)GlcNAc(b1-3)Gal(b1-4)GlcNAc(b1-3)Gal(b1-4)GlcNAc(b1-2)Man(a1-6)]Man(b1-4)GlcNAc(b1-4)[Fuc(a1-6)]GlcNAc
# In short: as §1
# [27] = molecular target: GlcNAc(b1-3)Gal(b1-4)GlcNAc(b1-3)Gal(b1-4)GlcNAc(b1-3)Gal(b1-4)GlcNAc(b1-2)[GlcNAc(b1-3)Gal(b1-4)GlcNAc(b1-3)Gal(b1-4)GlcNAc(b1-3)Gal(b1-4)GlcNAc(b1-6)]Man(a1-6)[GlcNAc(b1-3)Gal(b1-4)GlcNAc(b1-3)Gal(b1-4)GlcNAc(b1-3)Gal(b1-4)GlcNAc(b1-2)Man(a1-3)]Man(b1-4)GlcNAc(b1-4)[Fuc(a1-6)]GlcNAc
# In short: as §1
# GlcNAc(b1-4)GlcNAc = molecular target: GlcNAc(b1-4)GlcNAc
# In short: as §1
# [28] = molecular target: GlcNAc(b1-4)[GlcNAc(b1-6)]GalNAc
# In short: as §1
# [29] = molecular target: GlcNAc(b1-6)Gal(b1-4)GlcNAc
# In short: as §1
# [30] = molecular target: Man(a1-2)Man(a1-2)Man(a1-6)[Man(a1-3)]Man
# In short: as §1
# [31] = molecular target: Man(a1-3)[Man(a1-6)]Man(b1-4)GlcNAc(b1-4)GlcNAc
# In short: as §1
# Man(b1-4)GlcNAc = molecular target: Man(b1-4)GlcNAc
# In short: as §1
# Neu5Ac(a2-3)Gal = molecular target: Neu5Ac(a2-3)Gal
# In short: as §1
# [32] = molecular target: Neu5Ac(a2-3)Gal(b1-3)GalNAc6S
# In short: as §1
# [33] = molecular target: Neu5Ac(a2-3)Gal(b1-3)GlcNAc(b1-3)Gal(b1-4)GlcNAc
# In short: as §1
# [34] = molecular target: Neu5Ac(a2-3)Gal(b1-4)GlcNAc(b1-2)Man(a1-3)[Neu5Ac(a2-6)Gal(b1-4)GlcNAc(b1-2)Man(a1-6)]Man(b1-4)GlcNAc(b1-4)GlcNAc
# In short: as §1
# [35] = molecular target: Neu5Ac(a2-3)Gal(b1-4)GlcNAc(b1-3)Gal(b1-4)GlcNAc(b1-2)Man(a1-3)[Neu5Ac(a2-3)Gal(b1-4)GlcNAc(b1-3)Gal(b1-4)GlcNAc(b1-2)Man(a1-6)]Man(b1-4)GlcNAc(b1-4)GlcNAc
# In short: as §1
# [36] = molecular target: Neu5Ac(a2-3)Gal(b1-4)[Fuc(a1-3)]GlcNAc(b1-2)Man
# In short: as §1
# Neu5Ac(a2-8)Neu5Ac = molecular target: Neu5Ac(a2-8)Neu5Ac
# In short: as §1
# [37] = molecular target: Neu5Ac(a2-8)Neu5Ac(a2-8)Neu5Ac
# In short: as §1
# [38] = molecular target: Neu5Gc(a2-3)Gal(b1-4)GlcNAc
# In short: as §1
binder,measurement,setting,value
Epf (Streptococcus pyogenes) (protein) GDHGPEFNGVMVVKAAEAEELPDDLMNFKGTWEVSADGSSGRFFSKGATDSYVFHLIPAKDVKKPGWREHNEVKDSYIKIDKQSIAARYKTSTTAPYSVAFKVNTKSLIKDHDYKITFEQGQIASGITVDYRIGSAFNKTTDDSFKISDESKYASNVKIEGEEQGFKQREQGDKTISFRTLKEGPMSLVLLSKVEKKPQGDLDVEFKNLKIIDVTNPSQLDKGVAYVGNKNVQLTLKSDDGRTNFEGDEISLFNSRGELLQTVTVTKDQQNPISITLSEDQAKSLKNKEKLKVSIKQKQSKKTSKDFFFEVGIDPKVEAKQKEKLLELDKVKKQIEDSINGDAWLPEKPVDLQGDHGLSAWSHPQFEK,glycan array binding signal (z-score),[1],-0.202
same,glycan array binding signal (z-score),Fuc(a1-2)Gal(b1-3)GlcNAc,-0.175
same,glycan array binding signal (z-score),[2],0.514
same,glycan array binding signal (z-score),[3],3.33
same,glycan array binding signal (z-score),[4],0.654
same,glycan array binding signal (z-score),[5],-0.184
same,glycan array binding signal (z-score),[6],2.21
same,glycan array binding signal (z-score),[7],-0.052
same,glycan array binding signal (z-score),[8],-0.996
same,glycan array binding signal (z-score),[9],-2.21
same,glycan array binding signal (z-score),[10],2.73
same,glycan array binding signal (z-score),Fuc(a1-4)GlcNAc,-0.354
same,glycan array binding signal (z-score),[11],-1.75
same,glycan array binding signal (z-score),Gal(a1-3)GalNAc,0.627
same,glycan array binding signal (z-score),[12],-0.182
same,glycan array binding signal (z-score),[13],2.25
same,glycan array binding signal (z-score),[14],3.16
same,glycan array binding signal (z-score),[15],0.807
same,glycan array binding signal (z-score),[16],3.4
same,glycan array binding signal (z-score),[17],-1.14
same,glycan array binding signal (z-score),[18],2.53
same,glycan array binding signal (z-score),[19],-1.31
same,glycan array binding signal (z-score),[20],-0.547
same,glycan array binding signal (z-score),Gal3S(b1-4)Glc,1.73
same,glycan array binding signal (z-score),[21],1
same,glycan array binding signal (z-score),Gal6S(b1-4)GlcNAc6S,2.34
same,glycan array binding signal (z-score),[22],0
same,glycan array binding signal (z-score),[23],-0.562
same,glycan array binding signal (z-score),[24],0.659
same,glycan array binding signal (z-score),[25],0.082
same,glycan array binding signal (z-score),[26],2.18
same,glycan array binding signal (z-score),[27],2.85
same,glycan array binding signal (z-score),GlcNAc(b1-4)GlcNAc,-1.32
same,glycan array binding signal (z-score),[28],3.11
same,glycan array binding signal (z-score),[29],-0.433
same,glycan array binding signal (z-score),[30],1.01
same,glycan array binding signal (z-score),[31],0.659
same,glycan array binding signal (z-score),Man(b1-4)GlcNAc,-0.471
same,glycan array binding signal (z-score),Neu5Ac(a2-3)Gal,-0.169
same,glycan array binding signal (z-score),[32],1.65
same,glycan array binding signal (z-score),[33],-1.25
same,glycan array binding signal (z-score),[34],-0.643
same,glycan array binding signal (z-score),[35],1.33
same,glycan array binding signal (z-score),[36],-1.48
same,glycan array binding signal (z-score),Neu5Ac(a2-8)Neu5Ac,0.246
same,glycan array binding signal (z-score),[37],-0.377
same,glycan array binding signal (z-score),[38],0.422
